Screening data from PubChem.
Only a selection was taken, and hits are over-represented in it overall.
HT1080 IDH1KD tx – HT-1080 IDH1 knockdown cell toxicity (counter line) | AID 686971 | hit rate 2% among 360,000 | HT-1080 IDH1 knockdown viability, ATP luminescence, 48 h | Potency, µM (titrated, usually from 46.1 µM), for inactives: top-dose activity, negative = toxicity, most hits filed as cytotoxic;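 also: potency is read from the fitted curve at half-maximal effect; 0% = DMSO wells and -100% = cell-free medium wells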
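Knockdown cells (IDH1KD HT-1080) received compounds 2 h after plating at 750 cells/well and were kept 48 h at 37 °C in 5% FBS RPMI. A CellTiter-Glo luminescence read gave % activity for curve fitting.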
DT40 TDP1 CPT – growth inhibition of DT40 Tdp1-/-;hTDP1 cells with camptothecin (screen for TDP1 inhibitors); chicken DT40 Tdp1-/-;hTDP1 cells + 20 nM CPT, ATP luminescence, 48 h; Potency, µM (top dose mostly 46.2 µM), for the others: at the highest dose activity change, negative = growth inhibition, most hits filed as inhibitors; hit rate 12% among 420,000; also: potency is read from the fitted curve at half-maximal effect; nearly all actives have a fitted effect of over 55% in size
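Chicken DT40 Tdp1-/- cells complemented with human TDP1, 400 cells/well, exposed to compounds plus 20 nM camptothecin for at least 48 h at 37 C; viability read as ATP content by CellTiter-Glo luminescence.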
IL1B secr inh – inhibitors of inflammasome signaling (IL-1 beta secretion); THP-1 LPS/ATP IL-1B secretion, AlphaLISA, 16 h; active compounds read low; activity change, % at 57.5 µM; hit rate 4.7% among 360,000; in the data active = activity change below about -50%; inconclusive = mostly about -30% to -49%
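THP-1 cells pretreated 1 hr with compounds (up to 57.5 uM final), then stimulated with LPS (250 ng/mL final) plus ATP (1.25 mM final); secreted IL-1B measured by AlphaLISA after 16 hr, decreased signal indicating inhibition.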
HT1080-NT tox – kills 2HG-producing HT-1080-NT fibrosarcoma cells; Potency, µM (doses to about 46.1 µM), for inactives: at the top dose activity, negative = less viability, usual class: cytotoxic; hit rate 1.6% among 360,000; AID 686970; HT-1080-NT fibrosarcoma viability, CellTiter-Glo ATP luminescence, 48 h;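 also: NT is the 2HG producing partner of a matched IDH1 knockdown line; potency is read from the fitted curve at half-maximal effect; 0% = DMSO-treated cells and -100% = media-only wells without cells; nearly all actives have a fitted effect of over 55% in size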
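A 48-hour cytotoxicity screen used HT-1080-NT cells plated 2 hours before compound delivery. ATP-based CellTiter-Glo luminescence measured viability, normalized to DMSO and no-cell controls.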
DT40 TDP1 no CPT – qHTS for Inhibitors of human tyrosyl-DNA phosphodiesterase 1 (TDP1): qHTS in cells in absence of CPT; hit rate 15% among 420,000; DT40 Tdp1-/- hTDP1 cells, no CPT, ATP luminescence, 48 h; Potency, µM (highest dose often 46.2 µM), for the others: at the highest dose activity change, negative = growth inhibition, actives largely listed as inhibitors; AID 686978, 2013; also: potency is read from the fitted curve at half-maximal effect; nearly all actives have a fitted effect of over 55% in size
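DT40 Tdp1-/-;hTDP1 cells, no CPT (DMSO vehicle only), 400 cells/well; compounds pin-transferred; ≥48 hr, 37 °C; CellTiter-Glo 30 min RT dark, luminescence read.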
ALOX12 inh – inhibitors of human 12S-lipoxygenase ALOX12 | Potency, µM (titrated, usually from 108 µM), without a hit: top-dose activity change, negative = inhibition, hits mostly inhibitors | P18054 | purified 12hLO, xylenol orange hydroperoxide absorbance | hit rate 1.1% among 580,000; also: potency is read from the fitted curve at half-maximal effect
Target sequence (P18054 whole entry, looked up): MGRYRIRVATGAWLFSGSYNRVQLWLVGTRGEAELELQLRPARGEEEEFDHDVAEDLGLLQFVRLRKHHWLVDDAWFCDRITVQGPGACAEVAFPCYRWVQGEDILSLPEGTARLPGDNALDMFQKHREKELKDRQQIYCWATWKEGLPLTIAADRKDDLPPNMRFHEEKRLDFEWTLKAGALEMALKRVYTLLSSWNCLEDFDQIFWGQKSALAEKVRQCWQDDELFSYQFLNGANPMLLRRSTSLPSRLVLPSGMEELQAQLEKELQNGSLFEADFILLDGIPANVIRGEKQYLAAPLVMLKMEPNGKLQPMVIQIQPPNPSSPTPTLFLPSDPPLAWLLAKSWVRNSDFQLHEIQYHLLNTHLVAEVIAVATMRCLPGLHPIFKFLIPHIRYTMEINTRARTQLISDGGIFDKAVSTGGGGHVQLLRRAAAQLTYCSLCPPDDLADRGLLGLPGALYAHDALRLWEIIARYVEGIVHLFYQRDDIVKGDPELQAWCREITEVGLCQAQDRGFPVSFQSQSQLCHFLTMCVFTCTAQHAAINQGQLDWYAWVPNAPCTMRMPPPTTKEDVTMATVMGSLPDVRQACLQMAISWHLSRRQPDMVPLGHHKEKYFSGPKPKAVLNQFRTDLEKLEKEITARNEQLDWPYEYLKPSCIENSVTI
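Purified human 12hLO (150 nM final) in 25 mM Hepes, 0.01% Triton X-100, pH 7.0 was preincubated 15 min at room temperature with compound. Then 40 uM arachidonic acid was added, 30 min. Hydroperoxide was read by Fe-XO absorbance ratio 573/405 nm.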
The depositor's hits bear a star; ? = inconclusive; nt = no result given; [ ] = dose if it differs, or a comment. Unless noted, calls follow the shape of the dose curve; as a rule, active = well fitted curve in the direction sought with a large enough effect; inconclusive = small, poorly fitted or top-dose-only effect, or another doubt; inactive = no such curve, though single readings can be large; an effect the other way counts as inactive or inconclusive. Unless noted, % is scaled to controls: 0 for no effect and ±100 for the full control effect.

SMILES	HT1080 IDH1KD tx	DT40 TDP1 CPT	IL1B secr inh	HT1080-NT tox	DT40 TDP1 no CPT	ALOX12 inh
CCN(CC)CCn1c(NCc2nc3ccccc3n2Cc2ccccc2)nc2ccccc21	11µM*	?	-59*	?	?	17%
CC(=O)c1cc2ccc(O)cc2oc1=O	8%	-2%	-9	2%	6%	-1%
CCNC(=O)Cc1c[nH]c2ncc(-c3cccnc3OC)cc12	nt	nt	nt	nt	nt	-7%[176 µM]
Cc1nn2c(c1-c1ccc(Cl)cc1)N=C(c1ccco1)CC2c1ccccc1 (configuration not stated)	?	15µM*	?	?	?	?
O=C1C2C3C=CC(C3=C3CCCCC3)C2C(=O)N1c1ccccc1 (configuration not stated)	24%	?	-17	23%	13µM*	449%
COc1cc(NC(=S)NCCC(c2ccccc2)c2ccccc2)c(OC)cc1Cl	0%	9.2µM*	0	-7%	18µM*	40µM*
Cc1ccc(Nc2nc(CSc3nnnn3-c3ccccc3)cs2)cc1	-29%	?	23	-27%	18µM*	-3%
Cc1cc(C)c(S(=O)(=O)c2ccccc2C)c(SCC(C)C)n1	-5%	?	10	-3%	23µM*	0%
O=C(CN1C(=O)CSc2ccc(S(=O)(=O)N3CCCC3)cc21)Nc1cccc(Cl)c1	nt	?	nt	nt	23µM*	-9%
O=C(CC1=C2CCCCC2N(Cc2ccccc2)C1=O)N1CCc2ccccc2C1 (configuration not stated)	nt	nt	nt	nt	nt	-8%
[O-]/C(=C(\C(=S)Nc1cccc2ccccc12)[n+]1ccccc1)c1ccc(OC(F)F)cc1	-17%	?	18	-11%	21µM*	-20%
CCCCn1nnnc1C(c1ccccc1)N1CCc2ccccc2C1 (configuration not stated)	-12%	?	17	-26%	?	?
COc1ccc(C(=O)O/N=C(\N)Cc2ccc([N+](=O)[O-])cc2)c(OC)c1	18µM*	1.3µM*	-11	?	1.8µM*	0%
CCN(CC)c1nc2ccccc2nc1C(=O)Nc1ccc(F)cc1Cl	nt	nt	nt	nt	nt	-10%
Cc1ccc(S(=O)(=O)NCCC(=O)NCCc2ccc(S(N)(=O)=O)cc2)cc1C	0%	3.3µM*	-2	-5%	-23%	1%
COc1ccccc1NC(=S)NNC(=O)c1ccccc1Br	5%	16µM*	77	1%	13µM*	1%
OC(CBr)C[n+]1cc(Br)cc2ccccc21 (configuration not stated)	nt	7.1µM*	nt	nt	8.9µM*	nt
O=C(Cn1nc2n(c1=O)CCCC2)Nc1ccc(C(F)(F)F)cc1	nt	nt	nt	nt	nt	61%
COc1ccccc1-c1cc2nc(-c3ccccc3)cc(N3CCN(C(=O)c4ccoc4)CC3)n2n1	-27%	9.2µM*	10	-11%	5.2µM*	?
O=c1[nH]c(-c2cccnc2)nc2sc(-c3ccccc3)cc12	4.6µM*	0.52µM*	16	?	0.52µM*	-2%
Cc1ccccc1OCC(O)CN(Cc1cccs1)C12CC3CC(CC(C3)C1)C2 (configuration not stated)	nt	nt	nt	nt	nt	6%
COCc1noc(CC2CCOC3(CCN(C(=O)c4ccc5[nH]ccc5c4)CC3)C2)n1 (configuration not stated)	nt	nt	nt	nt	nt	1%
O=C1Nc2ccccc2C12Nc1ccccc1-c1nc3ccccc3n12 (configuration not stated)	-15%	?	-23	-7%	23µM*	?
COc1ccc(N(C)C(=O)c2cc3c(s2)-c2ccccc2OC3)cc1	nt	?	nt	nt	?	-15%
Cc1nc(-c2cnn(-c3ccccc3)c2)c2cc(C)oc2n1	-8%	?	-16	-9%	18µM*	4%
SMILES	HT1080 IDH1KD tx	DT40 TDP1 CPT	IL1B secr inh	HT1080-NT tox	DT40 TDP1 no CPT	ALOX12 inh
COc1ccc(CNC(=O)C2CCCN(S(=O)(=O)c3ccc(F)cc3)C2)cc1 (configuration not stated)	4%	?	7	4%	?	343%
O=C(NCc1ccco1)C12CN(Cc3ccccc3)CC1C(c1cccc([N+](=O)[O-])c1)=NO2 (configuration not stated)	-5%	?	-25	-2%	18µM*	6%
Cc1ccc(S(=O)(=O)N2CCCc3ccccc32)cc1	?	-24%	32	-16%	?	0%
COc1ccc(F)cc1-c1cc(NC=O)c2ncc(-c3cccc(C(=O)N(C)C)c3)n2c1	-23%	?	-15	?	23µM*	-25%
N#Cc1ccccc1-n1cccc1	nt	nt	nt	nt	nt	11%
CCc1ccc(OCC(=O)N(Cc2ccco2)Cc2ccco2)cc1	nt	?	nt	nt	21µM*	-11%
Cn1c(=O)n(CC(=O)N2CCCCCC2)c(=O)c2cc(S(=O)(=O)Nc3cccc(C#N)c3)ccc21	nt	nt	nt	nt	nt	6%
C=CC[C@H]1CC(Cc2ccccc2)=C[C@H](CC=C)N1	-2%	16µM*	-75*	-4%	18µM*	?
COCc1noc([C@@H]2CN(C3CCCCCC3)C[C@H]2CO)n1	nt	nt	nt	nt	nt	63%
O=C1N(Cc2cccc(Cl)c2)C[C@@H]2C[C@@H](c3cccn3-c3nccs3)N3CCC[C@@]123	?	?	-82*	?	16µM*	-18%
Cc1cccc(OCCNC(=O)c2cc(C3CC3)nc3c2cnn3C(C)C)c1	-2%	7%	2	-10%	-1%	11%
O=C(OCC(=O)N1CCN(C(=O)c2ccco2)CC1)c1cc(-c2ccccc2)nc2ccccc12	-5%	-16%	-70*	-1%	?	-14%
O=C(O)c1ccccc1C(=O)OCc1c(-c2ccccc2)ncc2ccccc12	0%	?	39	0%	-13%	?
CCC(=O)N1CCN(c2ccc(Cl)cc2NC(=O)Cc2ccc(Cl)cc2)CC1	?	?	?	-30%	?	-13%
COc1ccc(C(C#N)N2CCC(c3ccccc3)=N2)cc1OC (configuration not stated)	18%	-18%	-51*	20%	-29%	-13%
